Results on 94 compounds are retold here after PubChem BioAssay AID1626 (SRMLSC, 2009).

The whole screen tested about 220,000 compounds, of which about 2,000 (0.91%) were called active. About 2% were inconclusive and are not listed. The list is a sample of the results. Potency and affinity values are given separately. Unmarked numbers belong to inactive results. No stated cut-off is given here; in the data, inconclusive means inhibition above about 80% without an active follow-up result; inactive means below that; test concentration not stated here.

The nature of the assay: M. tuberculosis H37Rv growth inhibitors, H37Rv strain (AID 1626).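 Further: bacteria incubated seven days before Alamar blue readout; 0% = bacteria only wells and 100% = bacteria with antibiotic wells.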 The conditions noted are these: active compounds read high, concentration not given here.
`O=C(Cn1cnc2c(nnn2-c2ccccc2)c1=O)N1CCOCC1`: the inhibition is 3.36%.

In the case of `CCOc1ccc(-n2c(C)nc3c(cnn3-c3ccc(Cl)cc3)c2=O)cc1`, the inhibition is -1.94%.

For `Cc1ccccc1OCC(=O)Nc1ccc(N2CCN(S(C)(=O)=O)CC2)cc1`, the inhibition was -6.69%.

With `Cc1ccc(OCC(=O)Nc2ccc(N3CCN(C(=O)c4ccc(C)cc4)CC3)cc2)cc1`, the inhibition was -3.04%.

Turning to `CCOC(=O)N1CCN(c2cc(C)nc3nc(C)nn23)CC1`, the inhibition is -2.69%.

Regarding `CSc1cccc(NC(=O)CSc2ccc(C)cc2)c1`, the inhibition was 52.9%.

For `CCSCc1nnc(SCC(=O)Nc2cccc(C(C)=O)c2)n1C`, the inhibition is -4.22%.

With `COc1cccc(NC(=O)CSc2nnc(C)s2)c1`, the inhibition was -3.98%.

Take `CCSCc1nnc(SCC(=O)Nc2ccc(OC)cc2)n1C`: the inhibition is 7.37%.

`Nn1c(CN2CCCCC2)nc2ccccc2c1=O`: the inhibition was 4.4%.

`Cc1csc(NC(=O)CS(=O)(=O)c2ccccc2)n1`: the inhibition was -3.27%.

In the case of `O=C(OCC(=O)N1CCCCCC1)c1ccc([N+](=O)[O-])cc1Cl`, the inhibition was 20.3%.

As for `OC(COc1ccc(OCc2ccccc2)cc1)CN1CCCCC1` (centres undefined), the inhibition is 3.57%.

With `Cc1ccccc1OCc1nnc(SCC(=O)NCc2ccco2)n1C`, the inhibition was -6.74%.

As for `Cc1ccc(S(=O)(=O)NC(CC(C)C)C(=O)Nc2nccs2)cc1` (centres undefined), the inhibition is -11.9%.

On to `COc1ccc(CCNCC(O)Cn2ccc3ccccc32)cc1OC` (centres undefined), for which the inhibition is -9.67%.

In the case of `COc1ccccc1NCC(O)Cn1c2ccccc2c2ccccc21` (centres undefined), the inhibition is 2.53%.

On to `CC(C)N(Cc1cc2ccccc2[nH]c1=O)C(=O)c1cccnc1`, for which the inhibition is -8.2%.

Consider `COc1ccc(S(=O)(=O)N2C(=O)/C(=C3\SC(N)=NC3=O)c3ccccc32)cc1`, for which the inhibition is -3.28%.

For `CCCCOc1ccc(-c2nc(/C=N/c3nccs3)c(O)o2)cc1`, the inhibition is 25.4%.

`COc1ccc2nc(/N=C/c3c(C)[nH]n(-c4ccc(C)cc4)c3=O)sc2c1`: the inhibition is 33%.

As for `COc1ccc2nc(/N=C/c3c(C)[nH]n(-c4ccc(C)cc4C)c3=O)sc2c1`, the inhibition is 6.1%.

On to `Oc1oc(-c2ccccc2)nc1/C=N/c1nccs1`, for which the inhibition is -8.45%.

With `Cc1ccccc1CN1CCN(c2ccc(Cl)cc2)CC1`, the inhibition is 6.57%.

With `N/C(=N\OS(=O)(=O)c1ccc(Cl)cc1)c1cccnc1`, the inhibition was -1.48%.

`COCc1nn2c(N)c(C#N)cnc2c1-c1ccccc1`: the inhibition was 4.73%.

As to `Cc1nn2c(N)c(C#N)cnc2c1-c1ccccc1`, the inhibition was -6.08%.

`O=C(NCCc1c[nH]c2ccccc12)c1cnccn1`: the inhibition is 2.35%.

`O=[N+]([O-])c1ccc(C(O)C(CO)NC(=S)Nc2ccccc2)cc1` (centres undefined): the inhibition is -0.74%.

For the compound `Cc1ccc(NC(=S)NC(CO)C(O)c2ccc([N+](=O)[O-])cc2)cc1` (centres undefined), the inhibition was -9.71%.

For `Cn1c(-c2ccccc2)c(C(=O)CC#N)c2ccccc21`, the inhibition is 7.31%.

For the compound `CCn1c(-c2ccccc2)c(C(=O)CCl)c2ccccc21`, the inhibition was 76.1%.

Take `Cn1cc(C(N)=O)c2ccccc21`: the inhibition was -2.82%.

Take `Cn1cc(C(=O)Cc2ccccc2)c2ccccc21`: the inhibition is 0.26%.

For `Cc1ccc(-c2ccc(NC(=O)C3C4C=CC(C4)C3C(=O)O)cc2)o1` (centres undefined), the inhibition was 66.8%.

In the case of `COCCCN(CCC#N)C(=O)c1c(-c2c(Cl)cccc2Cl)noc1C`, the inhibition is -10.4%.

Turning to `Cc1cc([N+](=O)[O-])ccc1NC(=O)c1cccc(NC(=O)C(C)C)c1`, the inhibition is 10.8%.

On to `COc1cc(NC(=O)c2ccc([N+](=O)[O-])cc2)ccc1NC(=O)C(C)C`, for which the inhibition was 2.5%.

Take `COc1ccc(NC(=O)CCSc2nnc(C)s2)cc1`: the inhibition was -0.89%.

Regarding `CC(=O)Nc1ccc(S(=O)(=O)N2CCCC(C(=O)O)C2)cc1` (centres undefined), the inhibition was 0.58%.

Regarding `Fc1ccc(Oc2nc(-c3ccccc3)nnc2C(F)(F)F)cc1`, the inhibition is -3.97%.

As to `FC(F)(F)c1nnc(-c2ccccc2)nc1Sc1ccc(Cl)cc1`, the inhibition is 36.4%.

Consider `Cc1ccc(Sc2nc(-c3ccccc3)nnc2C(F)(F)F)cc1`, for which the inhibition is 13.4%.

In the case of `FC(F)(F)c1cccc(Oc2nc(-c3ccccc3)nnc2C(F)(F)F)c1`, the inhibition was 8.03%.

Regarding `CNc1nc(-c2ccccc2)nnc1C(F)(F)F`, the inhibition was -2.77%.

In the case of `FC(F)(F)c1nnc(-c2ccccc2)nc1N1CCCC1`, the inhibition is -1.21%.

Turning to `COC(=O)CC/C(O)=C1/C(=N)CC(C)(C)CC1=O`, the inhibition is -9.88%.

Consider `CC1CCN(CCCNC(=O)COc2cc(=O)n(C)c3ccccc23)CC1`, for which the inhibition was -0.28%.

Turning to `O=C(CCn1c(=O)c2sccc2n(CC(=O)OCc2ccccc2)c1=O)NCc1ccccc1`, the inhibition is -4.57%.

In the case of `CC(=O)N(Cc1ccc(F)cc1)C1=C(NCCc2ccccc2)C(=O)c2ccccc2C1=O`, the inhibition is 16.5%.

For the compound `CCC(=O)N(C1=C(NC)C(=O)c2ccccc2C1=O)C(C)C`, the inhibition was 2.12%.

With `CC(=O)N(C1=C(N2CCOCC2)C(=O)c2ccccc2C1=O)c1ccc(C(=O)O)cc1`, the inhibition was -1.19%.

For the compound `CCC(=O)N(C1=C(NC(C)C)C(=O)c2ccccc2C1=O)C(C)C`, the inhibition is 3.87%.

In the case of `CCNC(=O)/C=C1\NC(C)(C)Cc2c1ccc1ccccc21`, the inhibition is -3.91%.

`O=C1OCCC1Sc1nc2ccccc2s1` (centres undefined): the inhibition is 6.97%.

`O=C(CN1CCN(Cc2ccccc2Cl)C1=O)NCc1ccccn1`: the inhibition was 1.55%.

`O=C(NCC1CCCO1)C(c1ccc(F)cc1)N(Cc1ccc(F)cc1)C(=O)Cn1nnc(-c2cccs2)n1` (centres undefined): the inhibition is -8.2%.

Take `O=C(NCCc1nc2ccccc2[nH]1)/C(=C/c1ccc2c(c1)OCO2)NC(=O)c1ccccc1`: the inhibition was 1.83%.

Consider `O=C(NCCc1nc2ccccc2[nH]1)/C(=C/c1ccc2c(c1)OCO2)NC(=O)c1ccccc1Cl`, for which the inhibition was 2.62%.

For `Nc1nc(N)nc(-c2ccccn2)n1`, the inhibition is -3.41%.

As for `Cc1n[nH]c(C)c1Cc1c(F)cccc1Cl`, the inhibition was -0.71%.

For the compound `CC(NCc1ccc(Cl)cc1Cl)C(O)c1ccccc1` (centres undefined), the inhibition is 5.99%.

On to `CC1CCCN(S(=O)(=O)c2ccc3c(c2)CCN3C(=O)C2CCC2)C1` (centres undefined), for which the inhibition was 5.83%.

For `ONC(=Nc1ccc(Cl)cc1)c1ccc(Cl)cc1`, the inhibition is -13.7%.

`Cc1nn(-c2ccccc2)c(N)c1C(c1ccccc1)c1c(C)nn(-c2ccccc2)c1N`: the inhibition is 9.35%.

`Cc1ccc(C(c2c(C)nn(-c3ccccc3)c2N)c2c(C)nn(-c3ccccc3)c2N)cc1`: the inhibition was 6.99%.

Regarding `C#CCNC(=O)C1CCN(c2cc(C)nc(-c3ccccc3)n2)CC1`, the inhibition is -0.44%.

Regarding `CCOC(=O)c1cc([N+](=O)[O-])sc1NC(=O)c1ccc(S(=O)(=O)N2CC3(C)CC2CC(C)(C)C3)cc1` (centres undefined), the inhibition is -0.55%.

For the compound `O=C(O)c1ccc(O)c(N2C(=O)Nc3ccccc3N2O)c1`, the inhibition was -1.41%.

Turning to `CC[C@@H]1C=C(C)C[C@H](C)C[C@H](OC)[C@H]2O[C@@](O)(C(=O)C(=O)N3CCCC[C@H]3C(=O)O[C@H](/C(C)=C/[C@@H]3CC[C@@H](O)[C@H](OC)C3)[C@H](C)[C@@H](O)CC1=O)[C@H](C)C[C@@H]2OC`, the inhibition was 5.69%.

As for `Fc1cccc(CSc2nc3ncc(Cl)cc3[nH]2)c1`, the inhibition was -0.1%.

`CCc1[nH]c(=S)c(C#N)c2c1CCCC2`: the inhibition was -2.7%.

For the compound `CCOc1ccc2nc(Cl)c(/C=C/C(=O)c3ccco3)cc2c1`, the inhibition was 21.5%.

For the compound `Cc1cccc2cc(/C=C/C(=O)c3ccco3)c(Cl)nc12`, the inhibition was 7.5%.

`COc1cc2cc(/C=C/C(=O)c3ccco3)c(Cl)nc2cc1OC`: the inhibition is -1.16%.

For the compound `Cc1ccc(N/C=C/C(=O)c2ccco2)c(O)c1`, the inhibition was -2.39%.

As for `Cc1nc([N+](=O)[O-])cn1CC(=O)NCCCO`, the inhibition is 8.65%.

For the compound `Cc1ccc(-n2c(CNC(=O)c3cccs3)nnc2SCC(=O)NO)cc1`, the inhibition is 2.75%.

In the case of `COC(=O)c1ccc(CN2CCN(Cc3ccccc3)C(CCO)C2)cc1` (centres undefined), the inhibition is -3.82%.

Consider `COc1ccc(N(C(=O)c2ccco2)C(C(=O)NC2CCCC2)c2ccc(N(C)C)cc2)cc1OC` (centres undefined), for which the inhibition was -5.56%.

With `COC(=O)Cc1cc(=O)n2[nH]c(C)c(-c3ccccc3)c2n1`, the inhibition is -0.6%.

For `O=c1cc(-c2ccccc2)nc2c(-c3ccccc3)c(C(F)(F)F)[nH]n12`, the inhibition was 2.66%.

As for `CCCc1cc(=O)n2[nH]c(C)c(-c3ccccc3)c2n1`, the inhibition was 11.9%.

Take `Cc1ccccc1-c1cc2nc(-c3ccc([N+](=O)[O-])cc3)cc(=O)n2[nH]1`: the inhibition is -6.76%.

`COc1ccc(CCNCC(O)c2ccccc2)cc1` (centres undefined): the inhibition was -12.7%.

For `CC(NC(=O)c1ccccc1NC(=O)c1ccncc1)c1ccccc1` (centres undefined), the inhibition was 6.19%.

`CC(C)OC(=O)/C(=C\c1cccc2ccccc12)NC(=O)c1ccccc1`: the inhibition was 11.6%.

In the case of `N/C(=N\OC(=O)c1ccc(Cl)cc1)c1[nH]ncc1Br`, the inhibition is -8.82%.

As to `CC(C)(C)NC(=O)c1ccc2c(c1)N(CC(=O)N1CCN(c3ccc(F)cc3)CC1)C(=O)C(C)(C)O2`, the inhibition is 8.11%.

With `O=C(O)c1cccc(S(=O)(=O)Nc2ccccc2N2CCOCC2)c1`, the inhibition was -1.57%.

As to `Cc1cccc(C(=O)O/N=C(\N)Cc2ccc([N+](=O)[O-])cc2)c1`, the inhibition was 7.62%.

For the compound `COc1ccccc1C1(CCN=Cc2ccc(N(C)C)cc2)CCOC(C)(C)C1` (centres undefined), the inhibition is 2.7%.

On to `CCC(/C=C1\Sc2ccc(OC)cc2N1CC)=C\c1sc2ccc(OC)cc2[n+]1CCCS(=O)(=O)[O-]`, for which the inhibition was 0.61%.

As for `CCC(=O)/C=C1\Sc2ccc(OC)cc2N1CCO`, the inhibition was -14.1%.

What is called inhibition is the relative decrease from the control value, in per cent.
